Data reported in PubChem BioAssay AID1159580 (chemical genetic matrix, 2015).
“And” between values parts separate entries of the source, which are not always exact repeats. Equal values may be shown once. About 2,000 (36%) of roughly 5,500 compounds were called active. Roughly 18% stayed inconclusive and do not appear here. Cut-off read from the data, not from the text of the source: active = normalized growth mostly below about 0.91 (no sharp cut-off); inconclusive = no clear call, values can overlap the other calls; inactive = mostly above about 0.92. This is one part of the list.

Assay: chemical genetic growth profiling, strain panel (AID 1159580);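 note: tested at 20 µM; growth read once vehicle control cultures reached saturation at 30 °C; 1 = growth at the plate median or of vehicle wells; lower values mean less growth of the strain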
Conditions: S. cerevisiae deletion strains, growth OD

Measured: normalized growth

COC(=O)C1=CO[C@@H](O[C@@H]2O[C@H](CO)[C@@H](O)[C@H](O)[C@H]2O)[C@@H]2[C@@H](C)[C@@H](O)C[C@H]12
inactive: locus YAL013W, strain DEP1, stronger effect = lower value 1 | locus YAL021C, strain ccr4, stronger effect = lower value 0.973 | locus YAL026C, strain drs2, stronger effect = lower value 1.01 | locus YAL030W, strain snc1, stronger effect = lower value 0.996 | locus YBL061C, strain skt5, stronger effect = lower value 0.999 | locus YBR009C, strain hhf1, stronger effect = lower value 0.998 | locus YBR021W, strain FUR4, stronger effect = lower value 1.02 | locus YBR023C, strain chs3, stronger effect = lower value 0.994 | locus YBR171W, strain sec66, stronger effect = lower value 1 | locus YBR229C, strain ROT2, stronger effect = lower value 1.01 | locus YBR231C, strain swc5, stronger effect = lower value 1.01 | locus YBR279W, strain paf1, stronger effect = lower value 0.989 | locus YCL011C, strain gbp2, stronger effect = lower value 0.997 | locus YCL016C, strain dcc1, stronger effect = lower value 0.979 | locus YCL029C, strain bik1, stronger effect = lower value 0.989 | locus YCL061C, strain MRC1, stronger effect = lower value 0.973 | locus YCL069W, strain vba3, stronger effect = lower value 0.999 | locus YCR088W, strain abp1, stronger effect = lower value 0.998 | locus YDL005C, strain med2, stronger effect = lower value 0.989 | locus YDL035C, strain GPR1, stronger effect = lower value 1.02 | locus YDL040C, strain nat1, stronger effect = lower value 1 | locus YDL074C, strain BRE1, stronger effect = lower value 1 | locus YDL101C, strain DUN1, stronger effect = lower value 0.996 | locus YDL134C, strain PPH21, stronger effect = lower value 1.08 | locus YDL185W, strain tfp1, stronger effect = lower value 0.967 | locus YDL192W, strain arf1, stronger effect = lower value 1 | locus YDR001C, strain nth1, stronger effect = lower value 1 | locus YDR069C, strain doa4, stronger effect = lower value 0.998 | locus YDR101C, strain arx1, stronger effect = lower value 0.977 | locus YDR137W, strain rgp1, stronger effect = lower value 1 | locus YDR150W, strain NUM1, stronger effect = lower value 0.993 | locus YDR159W, strain sac3, stronger effect = lower value 0.998 | locus YDR162C, strain NBP2, stronger effect = lower value 1.01 | locus YDR195W, strain ref2 0.989 | locus YDR297W, strain sur2, stronger effect = lower value 0.996 | locus YDR318W, strain mcm21, stronger effect = lower value 1.01 | locus YDR334W, strain swr1, stronger effect = lower value 1.01 | locus YDR335W, strain msn5, stronger effect = lower value 0.995 | locus YDR388W, stronger effect = lower value 0.995 | locus YDR392W, strain spt3, stronger effect = lower value 0.891 | locus YDR502C, strain sam2, stronger effect = lower value 1.01 | locus YEL003W, strain gim4, stronger effect = lower value 1.02 | locus YEL037C, strain rad23, stronger effect = lower value 1.01 | locus YEL061C, strain CIN8 (second series), stronger effect = lower value 1 | locus YEL061C, strain CIN8, stronger effect = lower value 1.01 | locus YER015W, strain faa2, stronger effect = lower value 0.995 | locus YER016W, strain bim1, stronger effect = lower value 0.999 | locus YER110C, stronger effect = lower value 0.976 | locus YER111C, strain swi4, stronger effect = lower value 0.991 | locus YER155C, strain BEM2 (second series), stronger effect = lower value 0.986 | locus YER155C, strain BEM2, stronger effect = lower value 0.997 | locus YER167W, strain BCK2, stronger effect = lower value 1 | locus YFR010W, strain ubp6, stronger effect = lower value 1 | locus YGL078C, strain dbp3, stronger effect = lower value 0.989 | locus YGL086W, strain mad1, stronger effect = lower value 0.943 | locus YGL167C, strain pmr1, stronger effect = lower value 1.01 | locus YGL173C, strain kem1, stronger effect = lower value 1.02 | locus YGL227W, strain vid30, stronger effect = lower value 0.994 | locus YGL240W, strain doc1, stronger effect = lower value 0.987 | locus YGL248W, strain PDE1, stronger effect = lower value 1.02 | locus YGL253W, strain hxk2, stronger effect = lower value 1.01 | locus YGR078C, strain PAC10, stronger effect = lower value 1 | locus YGR135W, strain pre9, stronger effect = lower value 1 | locus YGR229C, strain SMI1, stronger effect = lower value 1.03 | locus YGR252W, strain gcn5, stronger effect = lower value 1.14 | locus YHR013C, strain ard1, stronger effect = lower value 1.03 | locus YHR027C, strain rpn1, stronger effect = lower value 1 | locus YHR030C, strain SLT2, stronger effect = lower value 0.992 and 1.04 | locus YHR079C, strain IRE1 (second series), stronger effect = lower value 0.979 | locus YHR079C, strain IRE1, stronger effect = lower value 1.06 | locus YHR094C, strain hxt1, stronger effect = lower value 0.998 | locus YHR129C, strain ARP1, stronger effect = lower value 1 | locus YHR142W, strain chs7, stronger effect = lower value 1 | locus YHR200W, strain rpn10, stronger effect = lower value 0.979 | locus YIL066C, strain RNR3, stronger effect = lower value 1.01 | locus YIL073C, strain SPO22, stronger effect = lower value 0.986 | locus YIL125W, strain kgd1, stronger effect = lower value 0.985 | locus YIR030C, strain dcg1, stronger effect = lower value 0.996 | locus YJL092W, strain hpr5, stronger effect = lower value 1 | locus YJL095W, strain BCK1 (second series), stronger effect = lower value 1 | locus YJL095W, strain BCK1, stronger effect = lower value 1.04 and 1 | locus YJL115W, strain asf1, stronger effect = lower value 0.999 | locus YJL129C, strain trk1, stronger effect = lower value 0.986 | locus YJL134W, strain LCB3, stronger effect = lower value 1 | locus YJL154C, strain vps35, stronger effect = lower value 1.01 | locus YJL164C, strain tpk1, stronger effect = lower value 1 | locus YJL166W, strain qcr8, stronger effect = lower value 0.972 | locus YJL168C, strain set2, stronger effect = lower value 0.978 | locus YJL187C, strain SWE1 (second series), stronger effect = lower value 1 | locus YJL187C, strain SWE1, stronger effect = lower value 1 | locus YJR043C, strain POL32, stronger effect = lower value 1.01 | locus YJR066W, strain TOR1, stronger effect = lower value 1.01 | locus YJR075W, strain HOC1, stronger effect = lower value 0.995 | locus YKL009W, strain mrt4, stronger effect = lower value 1.01 | locus YKL068W, stronger effect = lower value 0.987 | locus YKL085W, strain MDH1 (second series), stronger effect = lower value 0.978 | locus YKL085W, strain MDH1, stronger effect = lower value 0.978 | locus YKL160W, strain elf1, stronger effect = lower value 0.961 | locus YKL190W, strain CNB1, stronger effect = lower value 1 | locus YKR001C, strain vps1, stronger effect = lower value 0.999 | locus YKR026C, strain gcn3, stronger effect = lower value 0.997 | locus YKR091W, strain srl3, stronger effect = lower value 0.992 | locus YLL001W, strain dnm1, stronger effect = lower value 0.973 | locus YLL026W, stronger effect = lower value 1 | locus YLL041C, strain sdh2, stronger effect = lower value 0.994 | locus YLR027C, strain aat2, stronger effect = lower value 0.994 | locus YLR039C, strain RIC1, stronger effect = lower value 1.05 | locus YLR058C, strain SHM2, stronger effect = lower value 1.01 | locus YLR102C, strain apc9, stronger effect = lower value 0.984 | locus YLR113W, strain HOG1, stronger effect = lower value 0.991 | locus YLR221C, strain rsa3, stronger effect = lower value 0.971 | locus YLR258W, strain gsy2, stronger effect = lower value 0.981 | locus YLR262C, strain YPT6 (second series), stronger effect = lower value 0.985 | locus YLR262C, strain YPT6, stronger effect = lower value 1.08 | locus YLR268W, strain sec22, stronger effect = lower value 0.968 | locus YLR320W, strain mms22, stronger effect = lower value 0.964 | locus YLR330W, strain CHS5, stronger effect = lower value 0.984 | locus YLR342W, strain FKS1 (second series), stronger effect = lower value 1.04 | locus YLR342W, strain FKS1, stronger effect = lower value 0.995 | locus YLR357W, strain rsc2, stronger effect = lower value 0.986 | locus YLR370C, strain arc18, stronger effect = lower value 0.992 | locus YLR371W, strain rom2, stronger effect = lower value 0.973 | locus YLR384C, strain iki3, stronger effect = lower value 1 | locus YLR418C, strain cdc73, stronger effect = lower value 1.04 | locus YML016C, strain PPZ1, stronger effect = lower value 0.997 | locus YML032C, strain rad52, stronger effect = lower value 1.03 | locus YML120C, strain ndi1, stronger effect = lower value 0.99 | locus YML124C, strain tub3, stronger effect = lower value 0.988 | locus YMR058W, strain fet3, stronger effect = lower value 1 | locus YMR078C, strain ctf18, stronger effect = lower value 0.954 | locus YMR125W, strain sto1, stronger effect = lower value 0.97 | locus YMR129W, stronger effect = lower value 1.01 | locus YMR205C, strain PFK2, stronger effect = lower value 0.952 | locus YMR223W, strain ubp8, stronger effect = lower value 1.01 | locus YMR231W, strain pep5, stronger effect = lower value 1 | locus YMR263W, strain SAP30, stronger effect = lower value 0.996 | locus YMR307W, strain GAS1, stronger effect = lower value 1.18 | locus YNL067W, strain RPL9B, stronger effect = lower value 1 | locus YNL071W, strain lat1, stronger effect = lower value 1 | locus YNL183C, strain NPR1, stronger effect = lower value 1 | locus YNL209W, strain ssb2, stronger effect = lower value 1 | locus YNL233W, strain BNI4, stronger effect = lower value 1 | locus YNL248C, strain rpa49, stronger effect = lower value 0.982 | locus YNL250W, strain rad50, stronger effect = lower value 0.939 | locus YNL271C, strain bni1, stronger effect = lower value 0.989 | locus YNL298W, strain CLA4, stronger effect = lower value 1 | locus YNL307C, strain MCK1, stronger effect = lower value 0.979 | locus YNL322C, strain KRE1 (second series), stronger effect = lower value 0.989 | locus YNR049C, strain mso1, stronger effect = lower value 0.997 | locus YNR052C, strain pop2, stronger effect = lower value 0.997 | locus YOL012C, strain htz1 1.13 | locus YOL147C, strain pex11, stronger effect = lower value 0.988 | locus YOR001W, strain rrp6, stronger effect = lower value 1 | locus YOR061W, strain CKA2, stronger effect = lower value 1.01 | locus YOR069W, strain VPS5, stronger effect = lower value 0.995 | locus YOR070C, strain gyp1, stronger effect = lower value 0.999 | locus YOR080W, strain dia2, stronger effect = lower value 0.997 | locus YOR083W, strain WHI5, stronger effect = lower value 0.958 | locus YOR106W, strain vam3, stronger effect = lower value 0.989 | locus YOR136W, strain idh2, stronger effect = lower value 0.991 | locus YOR144C, strain elg1, stronger effect = lower value 0.993 | locus YOR184W, strain ser1, stronger effect = lower value 1 | locus YOR231W, strain MKK1, stronger effect = lower value 1.03 | locus YOR265W, strain rbl2, stronger effect = lower value 0.999 | locus YOR270C, strain vph1, stronger effect = lower value 1.02 | locus YOR290C, strain snf2, stronger effect = lower value 0.98 | locus YOR316C, strain cot1, stronger effect = lower value 0.996 | locus YPL051W, strain arl3, stronger effect = lower value 0.977 | locus YPL055C, strain LGE1, stronger effect = lower value 1.01 | locus YPL078C, strain atp4, stronger effect = lower value 0.965 | locus YPL106C, strain sse1, stronger effect = lower value 0.948 | locus YPL240C, strain hsp82, stronger effect = lower value 0.996 | locus YPL256C, strain CLN2, stronger effect = lower value 1.05 | locus YPR119W, strain clb2, stronger effect = lower value 0.981 | locus YPR141C, strain kar3, stronger effect = lower value 0.977 | locus YPR163C, strain tif3, stronger effect = lower value 0.984 | locus YPR167C, strain met16, stronger effect = lower value 0.995 | strain wtn01, stronger effect = lower value 0.948
